Screening results as filed in PubChem BioAssay.
Pf Dd2 inh = inhibitors of Plasmodium falciparum Dd2 growth. P. falciparum Dd2 growth, SYBR Green, 72 h; stronger effect = lower value. activity change, % at 10 µM. 94,000 tested, 2.3% active; in the data active means activity change below about -80%
C diff HTS = blocks growth of Clostridium difficile | Clostridium difficile clinical isolate growth, OD600, 24 h; stronger effect = lower value | growth activity, negative = inhibition, % at 16 µg/mL (by protocol) | 86,000 tested, 0.25% active | AID 1259249;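 active means mean growth activity at or below -80% and every replicate also at or below -80%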;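 further: 0% = DMSO wells and -100% = levofloxacin 16 µg/mL wells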
Active calls of the source: *; ! = not active in a repeat. Hits are enriched below; roughly 2.4% of the tested compounds scored in any of these assays.

For O=C(O)C[C@@H]1C[C@@H]2c3cc(NS(=O)(=O)c4ccccc4)ccc3O[C@@H]2[C@H](CO)O1 the results were Pf Dd2 inh -94* and C diff HTS 0.
Screening O=C(c1ccc2c(c1)OCO2)N1C[C@@H]2N[C@H](C1)C2c1ccc(-c2cncnc2)cc1 (stereo partly drawn) returned Pf Dd2 inh 22 and C diff HTS -7.
C[C@@H]1CCCCO[C@H](CN(C)S(=O)(=O)c2ccc(Cl)cc2)[C@@H](C)CN([C@@H](C)CO)C(=O)c2cc(NC(=O)c3ccccc3)ccc2O1 was read as Pf Dd2 inh -83* and C diff HTS 6.
For Cc1ccc(S(=O)(=O)N[C@@H]2CC[C@H](CCNC(=O)C3CC3)O[C@@H]2CO)cc1 the results were C diff HTS 3.
CC(=O)N(C)C[C@@H]1Oc2cc(-c3ccc(C#N)cc3)ccc2S(=O)(=O)N([C@@H](C)CO)C[C@H]1C was read as Pf Dd2 inh -13 and C diff HTS 1.
Screening C[C@@H]1CN([C@H](C)CO)C(=O)c2cc(NC(=O)CCCN(C)C)ccc2O[C@@H](C)CCCCO[C@@H]1CN(C)Cc1ccc(C(=O)O)cc1 returned Pf Dd2 inh 25 and C diff HTS 9.
For C[C@@H]1CCCCO[C@@H](CN(C)C(=O)c2ccncc2)[C@H](C)CN([C@@H](C)CO)C(=O)c2cc(NS(=O)(=O)c3cccs3)ccc2O1 the results were Pf Dd2 inh 19.
For COc1ccc2c3c(n(C)c2c1)[C@@H](CO)N(Cc1cccnc1)CC31CCN(C(=O)NC(C)C)CC1 the results were Pf Dd2 inh -73 and C diff HTS 8.
For C[C@@H]1CN([C@@H](C)CO)C(=O)c2cccc(NC(=O)C3CC3)c2O[C@@H]1CN(C)Cc1ccc(C(=O)Nc2ccccc2N)cc1 the results were Pf Dd2 inh -14 and C diff HTS 4.
COc1ccc2c3c([nH]c2c1)[C@H](CO)N(Cc1cc(F)ccc1F)CC31CN(C(=O)C2CCC2)C1 was read as Pf Dd2 inh -88* and C diff HTS -7.
C[C@H]1CN([C@@H](C)CO)C(=O)c2cccc(NC(=O)c3nc4ccccc4s3)c2O[C@@H]1CN(C)S(=O)(=O)c1ccccc1 was read as Pf Dd2 inh -81* and C diff HTS -2.
C[C@@H]1CN([C@H](C)CO)C(=O)CCCn2cc(nn2)CO[C@@H]1CN(C)C(=O)NC1CCCCC1 was read as Pf Dd2 inh 9 and C diff HTS -1.
Screening COc1ccc(-c2ccc(C3[C@H]4CNC[C@@H]3N4C(=O)Nc3ccc(C(F)(F)F)cc3)cc2)cc1 (stereo partly drawn) returned Pf Dd2 inh -84*! and C diff HTS -99*!.
`Cc1nn(C)cc1NC(=O)C[C@H]1CC[C@@H]2[C@@H](COc3ccc(NC(=O)C(C)C)cc3C(=O)N2C)O1` gave Pf Dd2 inh -10 and C diff HTS -2.
COc1ccccc1C#Cc1ccc2c(c1)O[C@@H](CN(C)Cc1cccnc1)[C@@H](C)CN([C@@H](C)CO)S2(=O)=O was read as Pf Dd2 inh -37 and C diff HTS 8.
`C[C@@H]1CN([C@@H](C)CO)C(=O)c2c(c3ccccc3n2C)-c2ccccc2CO[C@@H]1CN(C)Cc1ccc(Oc2ccccc2)cc1` gave Pf Dd2 inh -87* and C diff HTS 8.
C[C@@H]1CN([C@H](C)CO)C(=O)c2cc(NC(=O)C3CCCCC3)ccc2O[C@@H](C)CCCCO[C@@H]1CN(C)S(=O)(=O)c1cccs1 was read as Pf Dd2 inh -84* and C diff HTS 6.
Screening OC[C@H]1Nc2ccc(-c3cccc(F)c3)cc2[C@@H]2[C@H]1CCN2Cc1ccc(F)cc1 returned Pf Dd2 inh -90* and C diff HTS -8.
For COc1ccc(NC(=O)Nc2cccc3c2O[C@H](CN(C)Cc2ccc(C(F)(F)F)cc2)[C@H](C)CN([C@@H](C)CO)C3=O)cc1 the results were Pf Dd2 inh -19 and C diff HTS -101*.
Screening COc1ccc(S(=O)(=O)N(C)C[C@H]2Oc3c(NC(=O)Nc4ccc5c(c4)OCO5)cccc3C(=O)N([C@@H](C)CO)C[C@H]2C)cc1 returned Pf Dd2 inh -86* and C diff HTS -4.
`COc1ccc2c3c(n(C)c2c1)[C@@H](CO)NCC31CCN(Cc2ccc(Cl)cc2)CC1` gave Pf Dd2 inh 0.
Screening Cc1noc(C)c1NC(=O)N(C)C[C@H]1OCCCC[C@H](C)Oc2ccc(NC(=O)NC3CCCCC3)cc2C(=O)N([C@@H](C)CO)C[C@@H]1C returned Pf Dd2 inh -31 and C diff HTS 8.
